Hit rate of the full screen: of about 48,000 compounds, about 13,000 (27%) showed an effect of 50% or more. Some of the results follow.
tested on: Wolbachia pipientis; test: Anti-Wolbachia Cell-Based Screen; type: functional; design: scale not given: in the data most compounds retested in dose-response had high values; settings: 5 µM

SMILES | Percent Effect [%]
c1cc(CCNc2ncc(-c3cnccn3)c(C3CC3)n2)ccn1 | 137.3
CC(C)Cc1cc(C(=O)N2CC(OCc3ccccc3F)C2)n(C)n1 | 4.315
O=C1CCCN1Cc1ncn2c1CN(C(=O)C1CC=CC1)CCC2 | 99.96
Cc1nc(O)c2c(n1)CCN(Cc1cc(C)sc1C)CC2 | 92.9
O=C(CSc1nc2c(cnn2CCO)c(=O)[nH]1)NC1CCCCC1 | 119.1
Cc1cnc(N2CCc3c(CNc4ccnc(C)n4)cncc3C2)nc1.Cl | 94.65
O=C(NCCCO)Nc1cccc(Cl)c1F | -20.85
Cc1ccc(Cl)c(NC(=O)c2cccc(CN3CC[C@H](O)C3)c2)c1 | 25.72
Cc1cccc(N2N=C(C(=O)NC(C)CCc3ccco3)CCC2=O)c1 (configuration not stated) | 5.008
Cc1cc(NC(=O)CN2CCn3c(nnc3C3CC3)C2)n(C)n1 | -5.451
COc1ccc(CC(=O)N2CCN(C)c3ncccc3C2)cc1.O=C(O)C(F)(F)F | 1.148
CN(C)CCN1CC(C(=O)NCc2cn3cccnc3n2)CC1=O (configuration not stated) | -11.69
c1cnnc(N[C@@H]2CC[C@@H]3CN(Cc4ccc5[nH]ccc5c4)C[C@@H]32)c1 | 53.89
COc1ccc(Nc2ncccc2C#N)cc1N1CCCC1=O | 9.755
O=C(O)C(F)(F)F.O=S(=O)(c1cccs1)N1Cc2nc(CN3CCCCC3)oc2C1 | 109.1
Cc1ccc(C(F)(F)F)cc1NCC(=O)Nc1c(C)nn(C)c1C | 5.729
O=C(C1CCC1)N1CCOc2cccc(F)c21 | -0.5451
CN(Cc1cccnc1)[C@@H]1CN(Cc2nccn2C)[C@@H]2CCCO[C@H]12.O=C(O)C(F)(F)F.O=C(O)C(F)(F)F.O=C(O)C(F)(F)F.O=C(O)C(F)(F)F | 107.5
CC(C)c1noc(C2CCCN2S(=O)(=O)Cc2ccc(F)cc2)n1 (configuration not stated) | -21.21
Cn1ccnc1NC[C@@H]1CCC[C@@H]2CN(Cc3nccs3)C[C@@H]21.O=C(O)C(F)(F)F | -0.855
CCN(CC)C(=O)C1CCN(C(=O)Nc2cccnc2OC)CC1 | 6.94
CCOc1nnc(CN2CCC(N(C)Cc3noc(C)n3)C2)s1 (configuration not stated) | 5.667

SMILES | Percent Effect [%]
CC(C)=CCn1ncc(N2CCOCC2)cc1=O | 1.937
O=C(CNC(=O)c1c(F)cccc1Cl)Nc1ccc(F)cn1 | -31.04
COc1ncccc1C(=O)NC1CCOc2ccccc21 (configuration not stated) | 117.1
CCN(c1ccc(C(=O)N2CCCCCC2)cc1)S(=O)(=O)CC | 148.2
CCC[C@@H]1CN(C(=O)c2cc3ccccc3cc2O)C[C@H]1N(C)C | 2.808
COc1cccc(Cn2c(=O)n(C)c(=O)c3sccc32)c1 | -18.58
CCC1CCCN(Cc2nc3ccccc3c(=O)[nH]2)C1 (configuration not stated) | -14.75
CN1C[C@@H](NC(=O)CC(C)(C)C)C[C@H]1c1nc(-c2cnccn2)no1 | -6.894
O=C(C1CC2(CCNCC2)CN1)N1CCN(c2cccc(Cl)c2Cl)CC1 (configuration not stated) | 3.67
O=C(c1ccoc1)N1CC[C@H]2C[C@@H](c3nnc(C4CC4)o3)O[C@@H]2C1 | 103
CC1CCN(c2nc(O)cc(C3CC(=O)N(C4CCCCC4)C3)n2)CC1 (configuration not stated) | 162.6
N#Cc1ncn(CCC(=O)Nc2c(Cl)cccc2Cl)n1 | -3.932
CC(C)c1nc2n(n1)CC(NCc1nnc(-c3ccco3)o1)CC2 (configuration not stated) | -6.468
COc1cccc2c1OCC(CNC(=O)COCC(F)(F)C(F)F)C2 (configuration not stated) | -0.4399
Cc1nc(C)n(CCNC(=O)C(C)n2ccnc2C(C)C)n1 (configuration not stated) | -3.784
CC(C)N1CCC(Nc2ccn(C)n2)C1=O (configuration not stated) | -18.51
O=C(NCCn1ccnc1C1CCOC1)c1cccnc1 (configuration not stated) | -7.177
NCCC(=O)N1CCC2(CC1)CN(C(=O)Cc1cccc(Cl)c1)CCO2 | 105.1
COC(=O)c1ccc(OC)c(OC23CCCN(CC2)C3)c1 (configuration not stated) | 94.41
CN(C)C(=O)CO[C@H]1CN(Cc2cccc(F)c2)[C@@H]2CCCO[C@H]12.O=C(O)C(F)(F)F | 5.103
COc1ccccc1CN1CC[C@H]2[C@@H](C1)[C@H](c1ccsc1)CN2C(C)=O | 109
Cc1nnc(NC(=O)CN2CCOC(Cn3cccn3)C2)s1 (configuration not stated) | -11.4

SMILES | Percent Effect [%]
CSCCC(=O)N1CCc2c(ncnc2N2CCOCC2)C1 | -13.57
CCC(NC(=O)Nc1ccc(OC)c(C)c1)c1noc(C)n1 (configuration not stated) | -4.029
Fc1ccc(CN2CCCC2Cn2cccn2)c2ncccc12 (configuration not stated) | -3.711
CCN(c1ccc(C(=O)N(Cc2cnn(C)c2)C(C)C)cn1)C(C)C | -13.88
c1ccc(CN2CCN(C3CCOC4(CCOCC4)C3)CC2)nc1 (configuration not stated) | 115.7
COCCCS(=O)(=O)N1CCN(C(=O)CO)CC1 | -3.721
Cc1cc(=O)n2nc(Oc3ccc(F)c(F)c3)sc2n1 | 78.71
CCN(C(=O)NCCc1ccc(C)cc1C)C(C)CS(C)(=O)=O (configuration not stated) | -11.16
Cc1noc(C)c1CNS(=O)(=O)N(C)Cc1ccc(Cl)cc1 | -11.55
Cc1cc(C2CCCN2C(=O)NCc2c(C)cc(C)[nH]c2=O)on1 (configuration not stated) | 97.2
COC(=O)c1sc(C(F)(F)F)cc1OC | 102.8
CN1CCCN(S(=O)(=O)c2cn(C)cn2)c2cc(F)ccc21 | -12.29
CC(C)CC(O)C1CCN(C(=O)c2ccc(C(F)(F)F)nc2O)CC1 (configuration not stated) | -33.24
CC(C)NC(=O)c1ccc2nnc(C3CN(C)CCN3C)n2c1.O=C(O)C(F)(F)F.O=C(O)C(F)(F)F (configuration not stated) | -4.33
CCOC(C)c1noc(CN2CCNCC2)n1 (configuration not stated) | -2.697
O=C1CC(c2cccs2)Cc2nc(O)c(C(=O)N3CCCC3)cc21 (configuration not stated) | -9.305
COC1CCCN(Cc2cc(O)c3cc(C)cc(C)c3n2)C1 (configuration not stated) | -4.558
CCn1nc(CNC(=O)C2CC(=O)N(C3CCCC3)C2)c2ccccc21 (configuration not stated) | -24.02
NS(=O)(=O)CCNC(=O)CCc1cc(Br)cs1 | 1.171
O=C1N(Cc2cccc(F)c2F)CCCC1(O)CNC1CCCC1 (configuration not stated) | 4.204
Cc1cc(C(=O)N2C[C@@H]3COC[C@]3(COCc3cccnc3)C2)no1 | -1.047
COC(=O)c1sccc1S(=O)(=O)NCCc1ccoc1 | -8.727

SMILES | Percent Effect [%]
O=C(NCc1ccco1)c1cc(N2CC[C@@H](O)C2)ccn1 | 15.64
COc1ccc(OC)c(C2C3=C(COC3=O)Nc3[nH]nc(C)c32)c1 (configuration not stated) | 5.984
CCc1nc(C2CCCN2C(=O)CCc2cscn2)no1 (configuration not stated) | 107.6
O=C(NCC1CC1)c1n[nH]c2c1CNCC2.O=C(O)C(F)(F)F.O=C(O)C(F)(F)F | -32.44
Cn1cc(CN2CCC3(CC2)CN(C(=O)c2cnccn2)CCO3)cn1 | 101.7
c1cnc2c(c1)nc1n2[C@@H](CNCc2nccs2)COC1 | -1.802
CCN(C(=O)c1cc(C)nc2ccccc12)C1CC(=O)NC1=O (configuration not stated) | 9.266
Cn1cc(CN2CCO[C@H]3C(Cn4cccn4)CC[C@@H]32)cn1 (some centres not stated) | 5.846
CCCc1n[nH]c(C2CN(CCn3cccn3)CCO2)n1 (configuration not stated) | -0.7272
CS(=O)(=O)N1CCc2[nH]cnc2C12CCN(C(=O)c1ccc[nH]1)CC2 | 5.069
Cc1ccc(C(N)=O)cc1NCCOc1cccc(C#N)c1 | -8.652
c1cc(CNCc2cccc3c2OCCO3)cc(Cn2cncn2)c1 | 82.82
COCCOc1ccnc(-c2noc([C@@H]3CCCN3C3CCC3)n2)c1 | -11.59
Cc1ncsc1C(=O)NCc1ccc(-c2n[nH]cc2C(=O)N(C)C)cc1 | 72.18
O=C(NCc1cccnc1)N1CCc2ncnc(C3CC3)c2CC1.O=C(O)C(F)(F)F | -6.522
Cc1ocnc1C(=O)N(Cc1cccnc1)C[C@@H]1CCC(=O)N1 | -1.977
O=C1CCC2(CCCN(C(=O)Cc3ccccc3)C2)N1 (configuration not stated) | -74.63
Cc1cc(N2CCN(C(=O)[C@@H]3C[C@@H]4C=C[C@H]3C4)CC2)nc2ccccc12 | 54.26
COCCn1ccnc1CN1CCc2[nH]cnc2C1c1cnn(C)c1C (configuration not stated) | 99.98
CC(C)[C@H](C)NC1CCN(c2ccc(-c3cscn3)cc2)CC1 | -7.145
O=C1CC(c2ccc(C(=O)O)cc2)c2ncn(-c3cccc(Cl)c3)c2N1 (configuration not stated) | -0.6524
Cc1ncc(-c2ccnc(NCCO)n2)c(C2CCCCC2)n1 | 70.45

SMILES | Percent Effect [%]
COCC(=O)N1CCc2ccc(=O)n(CC3CC3)c2CC1 | 104.1
O=C(O)C(F)(F)F.c1c2c(nn1CC1CCOCC1)C(CNC1CCOCC1)OCC2 (configuration not stated) | -44.92
COc1cccnc1NC(=O)COc1ccc(F)cc1F | 10.02
CCC(Nc1nnnn1-c1ccccc1)C(=O)Nc1nc(C)cs1 (configuration not stated) | 23.33
C=C(C)COc1cccc(CN(C)C(C)c2nccs2)c1 (configuration not stated) | 12.61
CCCc1c(C(=O)N2CCN(Cc3ccccn3)CC2)cnn1C | 12.63
O=C(c1ccnnc1)N1CCC2(CCN(c3ccsc3)C2=O)C1 (configuration not stated) | 3.217
CCn1cnnc1CNC(=O)NCC(C(C)C)N1CCOCC1 (configuration not stated) | -2.117
Fc1ccc(C(CNc2ccncn2)N2CCCCC2)cc1 (configuration not stated) | 113.6
COc1ccccc1Oc1ncccc1CNC(=O)[C@@H](N)[C@@H](C)O | -22.34
COCc1noc(-c2ccc(N3CCCC3c3nccs3)nc2)n1 (configuration not stated) | 1.711
Cc1cnn(C2CN(Cc3nnc(C4CC4)o3)C2)c1 | 1.311
O=C(NCCNc1cnccn1)N1CCCC1 | 0.5946
Cc1cccc(OCCNC(=O)CN2CCCC2Cn2cccn2)c1 (configuration not stated) | -3.043
OC(CN1CCCCCCC1)c1ccc(F)cc1 (configuration not stated) | -2.886
CCN(C)C1COC2(CCN(C(=O)c3ccc4[nH]ccc4c3)CC2)C1 (configuration not stated) | -14.16
Cc1cc(N2CCOCC2)ccc1NC(C)c1nc(C(C)C)no1 (configuration not stated) | 89
COc1ccccc1[C@@H]1CN(Cc2cnc(N(C)C)nc2)C[C@H]1C(=O)O | -3.277
CCOc1ccccc1C(CC(=O)Nc1ccccc1F)NC(C)=O (configuration not stated) | -7.406

— ChEMBL document CHEMBL3988442, “University of Dundee, Small-Polar-MMV Screening Library” (2021)
